Experimental findings from PubChem BioAssay (Tox21) are described below.

Records with an inconclusive call do not appear. The source made the active and inactive calls. Calls come from the whole dose curve; as a rule, active = well fitted curve in the direction sought with a large enough effect in the repeat runs; inconclusive = weak or mixed curves; inactive = no such curve, though single readings can be large; an effect the other way counts as inactive or inconclusive.

Assay [1] concerns the target Cytochrome P450 2C19 (Homo sapiens) (UniProt P33261). Description: Cytochrome P450 Family 2 Subfamily C Member 19 (CYP2C19) small molecule antagonists: luciferase reporter qHTS assay (AID 1671197). Note: nearly all actives have a fitted effect of over 65% in size. Note: potency is the fitted concentration of half-maximal effect. In a few lines: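 Light output is proportional to CYP2C19 activity: proluciferin substrate is converted to luciferin, then detected by a luciferin detection reagent that also stops the 1 h, 37C NADPH-driven reaction. Ketoconazole serves as positive control.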
For orientation: Reporter assays use an easily measured gene product as a stand-in for the process of interest.

The target in assay [2] is Cytochrome P450 1A2 (Homo sapiens) (UniProt P05177). Description: Cytochrome P450 Family 1 Subfamily A Member 2 (CYP1A2) small molecule antagonists: luciferase reporter qHTS assay (AID 1671199). Note: nearly all actives have a fitted effect of over 50% in size. Note: potency is the fitted concentration of half-maximal effect. In short, it runs like this: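 Read-out is luminescence from luciferin detection reagent (20 min) proportional to CYP1A2 activity; compounds in DMSO preincubated 10 min with enzyme and proluciferin substrate, then NADPH regeneration solution, 1 h, room temperature.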
Cytochrome P450 1A2 (Homo sapiens), sequence (P05177 whole entry, looked up): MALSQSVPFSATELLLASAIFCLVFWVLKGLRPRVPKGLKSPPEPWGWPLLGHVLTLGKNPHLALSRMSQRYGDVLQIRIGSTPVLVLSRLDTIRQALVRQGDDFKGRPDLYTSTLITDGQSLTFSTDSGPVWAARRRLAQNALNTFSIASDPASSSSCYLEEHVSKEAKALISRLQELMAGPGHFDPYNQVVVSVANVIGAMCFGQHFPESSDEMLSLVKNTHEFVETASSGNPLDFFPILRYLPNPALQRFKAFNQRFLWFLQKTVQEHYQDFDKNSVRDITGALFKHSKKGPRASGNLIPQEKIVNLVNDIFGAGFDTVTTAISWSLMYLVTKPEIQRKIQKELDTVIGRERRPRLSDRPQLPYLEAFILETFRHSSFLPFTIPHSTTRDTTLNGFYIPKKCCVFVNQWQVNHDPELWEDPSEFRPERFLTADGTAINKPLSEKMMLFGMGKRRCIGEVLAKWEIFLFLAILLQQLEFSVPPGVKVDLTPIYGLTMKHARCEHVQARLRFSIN

Assay [3] addresses Voltage-gated inwardly rectifying potassium channel KCNH2 (Homo sapiens) (UniProt Q12809). The assay is described as follows: Human Ether-a-go-go-Related Gene (hERG) channel small molecule antagonists: fluorescence cell-based qHTS assay (AID 1671200).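 Note: hERG-expressing U2OS cells given a thallium stimulus after FluxOR II dye loading; series mostly up to about 77 µM; nearly all actives have a fitted effect of over 50% in size.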 In short, it runs like this: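 Read-out: thallium influx as a surrogate for potassium, tracked as fluorescence (480 nm ex/540 nm em) every second for 2 min after Stimulus Buffer addition in dye-loaded hERG-U2OS cells.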
(In general: The hERG channel carries a current that helps repolarise heart muscle cells.)

In assay [4] the target is Cytochrome P450 3A4 (Homo sapiens) (UniProt P08684). The assay is described as follows: Cytochrome P450 Family 3 Subfamily A Member 4 (CYP3A4) small molecule antagonists: luciferase reporter qHTS assay (AID 1671201). Note: nearly all actives have a fitted effect of over 50% in size. Note: potency is the fitted concentration of half-maximal effect. In short, it runs like this:
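Luminescent readout (RLU) proportional to CYP3A4 activity, from luciferin generated off a proluciferin substrate. Enzyme–substrate mix plus compound 10 min at room temp, NADPH regeneration 1 h, detection reagent 20 min.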

In assay [5] the target is Cytochrome P450 2C9 (Homo sapiens) (UniProt P11712). Description: Cytochrome P450 Family 2 Subfamily C Member 9 (CYP2C9) small molecule antagonists: luciferase reporter qHTS assay (AID 1671198). Note: nearly all actives have a fitted effect of over 50% in size. Note: potency is the fitted concentration of half-maximal effect. In short, it runs like this:
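P450-Glo proluciferin substrate with CYP2C9 enzyme; 10 min RT preincubation, then NADPH regeneration 1 h at 37C; luciferin detection reagent 20 min RT, luminescence in relative luminescence units.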

Assay [6] addresses Cytochrome P450 2D6 (Homo sapiens) (UniProt P10635). The assay is described as follows: Cytochrome P450 Family 2 Subfamily D Member 6 (CYP2D6) small molecule antagonists: luciferase reporter qHTS assay (AID 1671196). In a few lines: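 Chemicals tested for interference with CYP2D6 activity; proluciferin substrate, NADPH regeneration, 1 h at room temperature, luminescent detection.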

Cytochrome P450 2C19 (Homo sapiens), sequence (P33261 whole entry, looked up): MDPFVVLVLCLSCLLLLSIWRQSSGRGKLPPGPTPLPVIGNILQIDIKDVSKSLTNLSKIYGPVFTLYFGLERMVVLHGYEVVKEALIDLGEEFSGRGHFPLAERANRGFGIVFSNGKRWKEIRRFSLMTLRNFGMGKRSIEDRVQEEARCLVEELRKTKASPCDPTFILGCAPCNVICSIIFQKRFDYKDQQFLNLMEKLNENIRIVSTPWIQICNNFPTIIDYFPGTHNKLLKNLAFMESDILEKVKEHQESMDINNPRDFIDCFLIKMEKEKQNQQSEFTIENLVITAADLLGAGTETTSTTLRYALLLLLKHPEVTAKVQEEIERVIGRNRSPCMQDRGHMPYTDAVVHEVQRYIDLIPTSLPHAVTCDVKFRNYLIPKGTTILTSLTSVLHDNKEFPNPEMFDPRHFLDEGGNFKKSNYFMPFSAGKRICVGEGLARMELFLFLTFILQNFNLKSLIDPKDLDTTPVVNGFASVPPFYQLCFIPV
Cytochrome P450 2C9 (Homo sapiens), sequence (P11712 whole entry, looked up): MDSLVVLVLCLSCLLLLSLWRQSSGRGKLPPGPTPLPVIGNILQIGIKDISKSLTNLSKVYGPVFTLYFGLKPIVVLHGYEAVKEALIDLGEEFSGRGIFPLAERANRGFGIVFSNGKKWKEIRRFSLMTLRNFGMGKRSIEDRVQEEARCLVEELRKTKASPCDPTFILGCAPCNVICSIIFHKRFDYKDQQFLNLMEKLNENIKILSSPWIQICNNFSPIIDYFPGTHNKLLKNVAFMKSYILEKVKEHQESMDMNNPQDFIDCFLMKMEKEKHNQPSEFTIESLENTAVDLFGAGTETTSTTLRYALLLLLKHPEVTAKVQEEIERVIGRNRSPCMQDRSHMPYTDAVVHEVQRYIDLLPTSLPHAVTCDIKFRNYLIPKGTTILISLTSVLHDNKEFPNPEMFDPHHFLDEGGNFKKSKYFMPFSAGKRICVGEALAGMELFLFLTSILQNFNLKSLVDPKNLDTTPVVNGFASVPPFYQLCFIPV
Cytochrome P450 3A4 (Homo sapiens), sequence (P08684 whole entry, looked up): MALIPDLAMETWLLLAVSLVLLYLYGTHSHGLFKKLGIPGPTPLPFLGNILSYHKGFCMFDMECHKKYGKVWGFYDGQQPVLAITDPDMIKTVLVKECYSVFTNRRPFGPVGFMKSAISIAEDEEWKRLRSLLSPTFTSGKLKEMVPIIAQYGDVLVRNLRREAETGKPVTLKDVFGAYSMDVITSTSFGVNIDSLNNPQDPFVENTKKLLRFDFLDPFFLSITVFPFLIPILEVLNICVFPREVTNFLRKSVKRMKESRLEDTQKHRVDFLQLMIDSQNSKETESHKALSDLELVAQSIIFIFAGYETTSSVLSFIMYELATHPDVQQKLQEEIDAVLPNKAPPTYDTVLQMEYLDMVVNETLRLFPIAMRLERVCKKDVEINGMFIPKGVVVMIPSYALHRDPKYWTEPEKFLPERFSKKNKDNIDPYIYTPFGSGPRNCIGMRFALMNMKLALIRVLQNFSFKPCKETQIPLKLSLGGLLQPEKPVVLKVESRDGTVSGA
Voltage-gated inwardly rectifying potassium channel KCNH2 (Homo sapiens), sequence (Q12809 whole entry, looked up): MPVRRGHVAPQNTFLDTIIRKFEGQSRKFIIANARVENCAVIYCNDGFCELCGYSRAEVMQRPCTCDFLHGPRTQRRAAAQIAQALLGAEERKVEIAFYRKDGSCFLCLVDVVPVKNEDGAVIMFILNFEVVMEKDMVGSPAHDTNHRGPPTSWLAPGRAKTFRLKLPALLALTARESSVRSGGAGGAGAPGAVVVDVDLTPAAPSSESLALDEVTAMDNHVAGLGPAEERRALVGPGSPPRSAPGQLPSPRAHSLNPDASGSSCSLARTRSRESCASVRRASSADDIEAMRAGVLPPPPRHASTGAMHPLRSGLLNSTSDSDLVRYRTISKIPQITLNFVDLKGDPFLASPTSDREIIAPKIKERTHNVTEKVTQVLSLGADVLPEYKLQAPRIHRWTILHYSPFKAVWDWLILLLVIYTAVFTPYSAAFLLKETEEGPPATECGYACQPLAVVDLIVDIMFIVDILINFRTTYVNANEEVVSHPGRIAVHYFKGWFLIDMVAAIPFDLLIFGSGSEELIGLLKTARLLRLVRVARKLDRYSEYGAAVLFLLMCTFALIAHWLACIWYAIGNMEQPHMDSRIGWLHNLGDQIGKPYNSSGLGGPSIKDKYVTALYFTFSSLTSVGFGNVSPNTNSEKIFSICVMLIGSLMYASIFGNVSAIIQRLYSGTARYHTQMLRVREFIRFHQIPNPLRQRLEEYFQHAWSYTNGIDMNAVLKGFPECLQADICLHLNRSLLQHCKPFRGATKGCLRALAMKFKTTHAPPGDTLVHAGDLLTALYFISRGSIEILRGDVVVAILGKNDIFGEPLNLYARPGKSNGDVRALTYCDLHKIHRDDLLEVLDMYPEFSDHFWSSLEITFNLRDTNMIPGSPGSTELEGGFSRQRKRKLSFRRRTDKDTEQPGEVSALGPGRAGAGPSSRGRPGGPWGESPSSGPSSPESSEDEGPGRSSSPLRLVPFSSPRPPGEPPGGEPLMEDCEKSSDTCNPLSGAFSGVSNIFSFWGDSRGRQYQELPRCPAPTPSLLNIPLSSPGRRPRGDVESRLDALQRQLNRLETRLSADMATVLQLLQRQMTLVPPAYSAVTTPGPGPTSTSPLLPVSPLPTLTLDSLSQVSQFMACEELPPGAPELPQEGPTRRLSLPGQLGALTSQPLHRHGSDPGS
Cytochrome P450 2D6 (Homo sapiens), sequence (P10635 whole entry, looked up): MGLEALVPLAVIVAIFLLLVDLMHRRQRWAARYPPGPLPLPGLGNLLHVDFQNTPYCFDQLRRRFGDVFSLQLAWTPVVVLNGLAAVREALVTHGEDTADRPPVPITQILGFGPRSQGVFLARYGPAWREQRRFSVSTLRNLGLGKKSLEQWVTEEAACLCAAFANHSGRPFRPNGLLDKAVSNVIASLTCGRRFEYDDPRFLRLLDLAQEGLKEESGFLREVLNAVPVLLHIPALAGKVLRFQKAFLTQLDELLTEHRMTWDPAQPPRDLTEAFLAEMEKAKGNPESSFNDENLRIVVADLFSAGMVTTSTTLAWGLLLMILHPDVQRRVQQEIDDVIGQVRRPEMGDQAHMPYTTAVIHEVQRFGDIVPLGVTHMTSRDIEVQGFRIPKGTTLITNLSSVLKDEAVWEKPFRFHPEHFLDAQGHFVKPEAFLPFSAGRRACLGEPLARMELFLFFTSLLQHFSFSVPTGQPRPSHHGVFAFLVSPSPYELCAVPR

As to `[O-][N+](=Nc1ccccc1)c1ccccc1`, the Potency in assay [1] was 63.3 µM (active); in assay [2] it was 5.64 µM (active). Also, the Potency entry in assay [3] and in assay [4] was “inactive” throughout.

For `CCOC(=O)Cn1c(=O)sc2cccc(Cl)c21`, the Potency is 7.96 µM (active) in assay [1], 10 µM (active) in assay [5] and 5.03 µM (active) in assay [2]. The Potency result in assay [3] was “inactive”.

For the compound `O=C(O)/C=C/c1ccc(/C=C/C(=O)O)cc1`, the Potency in assay [1] was 8.74 µM (active). The Potency result in assay [5], in assay [2], in assay [3] and in assay [4] was “inactive” throughout.

For `c1ccc(SCCSc2ccccc2)cc1`, the Potency in assay [1] is 3.53 µM (active); in assay [2], 31.4 µM (active). Also, in assay [4], the Potency entry is “inactive”.

As for `COC(C(=O)O)c1ccccc1` (stereo not given), the Potency entry in assay [1], in assay [2], in assay [3] and in assay [4] was “inactive” in each case.

On to `Cc1ccccc1Br`, for which, in assay [1], the Potency was 79.1 µM (active). The Potency entry in assay [4] is “inactive”.

For the compound `NS(=O)(=O)c1cc2c(cc1C(F)(F)F)NC(Cc1ccccc1)NS2(=O)=O` (stereo not given), the Potency entry in assay [2] was “inactive”.

`NC(=O)c1ncn([C@@H]2O[C@H](CO)[C@@H](O)[C@H]2O)c1O`: the Potency result in assay [1], in assay [5], in assay [2] and in assay [4] was “inactive” in each case.

Turning to `COc1ccc(N=[N+]([O-])c2ccc(OC)cc2)cc1`, the values for the Potency in assay [1] and in assay [2] were 19.8 µM (active) and 7.03 µM (active), respectively. Besides, the Potency entry in assay [3] and in assay [4] was “inactive” each time.

`O=S(=O)(c1cccc2cnccc12)N1CCCNCC1`: the Potency result in assay [1], in assay [2] and in assay [3] was “inactive” in each case.

Take `CSc1nc(NC2CC2)nc(NC(C)(C)C)n1`: the Potency in assay [1] was 20 µM (active); in assay [5], 35.6 µM (active); in assay [2], 2.52 µM (active); in assay [4], 39.9 µM (active).

As for `O=C1C(CCS(=O)c2ccccc2)C(=O)N(c2ccccc2)N1c1ccccc1` (stereo not given), the Potency entry in assay [2] and in assay [3] was “inactive” in each case.

As for `CCCCc1ccc(N)cc1`, the Potency in assay [1] was 39.9 µM (active); in assay [2] it was 35.6 µM (active). Besides, in assay [3], the Potency result was “inactive”.

Take `CCOC(=O)[C@H](CCc1ccccc1)N[C@@H](C)C(=O)N1CCC[C@H]1C(=O)O`: the Potency result in assay [1], in assay [2] and in assay [3] was “inactive” throughout.

With `NCCNC(=O)c1ccc(Cl)cn1`, the Potency result in assay [1], in assay [3] and in assay [4] was “inactive” throughout.

With `N[C@@H](CS)C(=O)O`, the Potency entry in assay [2], in assay [3] and in assay [4] was “inactive” each time.

`N#CC1(O)CCCCC1`: in assay [1], the Potency was 40.2 µM (active). Further, the Potency entry in assay [3] and in assay [4] was “inactive” in each case.

With `CCCCCCCCCCC1CO1` (stereo not given), the Potency entry in assay [1], in assay [5], in assay [2], in assay [3] and in assay [4] was “inactive” in each case.

Consider `CC(=O)CCc1ccc(O)cc1`, for which, in assay [1], the Potency is 20 µM (active). Moreover, the Potency result in assay [5], in assay [2], in assay [3] and in assay [4] was “inactive” throughout.

As to `CCOC(=O)Nc1ccc2c(c1)N(C(=O)CCN1CCOCC1)c1ccccc1S2`, the Potency in assay [1] was 7.76 µM (active); in assay [5], 15.5 µM (active). Further, the Potency entry in assay [2] and in assay [3] was “inactive” each time.

Turning to `CCCOCC(C)OCC(C)O` (stereo not given), the Potency entry in assay [3] was “inactive”.

As for `CN(C)C(=O)C(CCN1CCC(O)(c2ccc(Cl)cc2)CC1)(c1ccccc1)c1ccccc1`, the Potency entry in assay [2] and in assay [4] was “inactive” throughout.

Take `c1ccc(CCCc2ccccn2)cc1`: the figures for the Potency in assay [1], in assay [5] and in assay [2] were 5.64 µM (active), 35.6 µM (active) and 22.4 µM (active), respectively. The Potency entry in assay [3] and in assay [4] was “inactive” throughout.

`CC(C)CCCCCCN`: the Potency result in assay [1], in assay [5], in assay [2], in assay [3] and in assay [4] was “inactive” in each case.

With `CN(C)CCn1nnnc1SCC1=C(C(=O)O)N2C(=O)[C@@H](NC(=O)Cc3csc(N)n3)[C@H]2SC1`, the Potency result in assay [2], in assay [3] and in assay [4] was “inactive” throughout.

Regarding `CC(C)(C)OC(=O)N1C[C@@H](F)C[C@H]1C(=O)O`, the Potency result in assay [6] was “inactive”. In addition, the Potency in assay [4] was 36.8 µM (active).

Regarding `Cc1onc(-c2ccccc2)c1-c1ccc(S(N)(=O)=O)cc1`, the Potency in assay [1] is 7.76 µM (active). For the same compound, the Potency entry in assay [2], in assay [3] and in assay [4] was “inactive” in each case.

`Cc1ccc(N)cc1[N+](=O)[O-]`: in assay [1], the Potency result is “inactive”. The Potency in assay [5] is 35.8 µM (active); in assay [2], 8.02 µM (active); in assay [4] it was 40.2 µM (active).
